We go through 40 compounds from PubChem BioAssay (NCATS).

Results filed as inconclusive are left out. Entries that show only a call come without a potency. The source made the active and inactive calls. The call rests on the fitted dose curve; in most records, active means well fitted cell-killing curve with a large enough effect; inconclusive means small, poorly fitted or top-dose-only effect, or effect the other way; inactive means no such curve, though single readings can be large or run the other way.
Potency means the concentration at half of the fitted maximal effect.

A short description of the assay: Quantitative High-Throughput drug screen in 47 multiple myeloma cell lines against the NCATS MIPE library collection: LP1_DSMZ cell viability assay (AID 1918982). Further: nearly all actives have a fitted effect of over 35% in size. As to conditions: LP1 myeloma viability, CellTiter-Glo ATP luminescence, 48 h; series mostly up to 45.8 µM. From the text:
PI: Beverly A. Mock Ph.D.
Laboratory of Cancer Biology and Genetics,
Center for Cancer Research, National Cancer Institute,
National Institute of Health, Bethesda, Maryland
Drug resistance and disease progression are common in multiple myeloma (MM) patients, underscoring the need for new therapeutic combinations. […] We hypothesized that effective combinations would reduce MYC expression and enhance p16 activity. […] These preclinical data identify potentially useful drug combinations for evaluation in drug-resistant MM and reveal potential mechanisms of combined drug sensitivity.
Described herein is the primary MIPE qHTS used to cherrypick compounds. Validated compounds were then further tested for potential synergistic activiy.
[1] Peat TJ, Gaikwad SM, Dubois W, Gyabaah-Kessie N, Zhang S, Gorjifard S, Phyo Z, Andres M, Hughitt VK, Simpson RM, Miller MA, Girvin AT, Taylor A, Williams D, D'Antonio N, Zhang Y, Rajagopalan A, Flietner E, Wilson K, Zhang X, Shinn P, Klumpp-Thomas C, McKnight C, Itkin Z, Chen L, Kazandijian D, Zhang J, Michalowski AM, Simmons JK, Keats J, Thomas CJ, Mock BA. Drug combinations identified by high-throughput screening promote cell cycle transition and upregulate Smad pathways in myeloma. Cancer Lett. 2023 Aug 1;568:216284. doi: 10.1016/j.canlet.2023.216284. Epub 2023 Jun 24. PMID: 37356470; PMCID: PMC10408729.
SEQUENCE No. (e.g., 1, 2, 3, etc.); […] (e.g., Cells, Incubation, Reagent, etc.); VALUE and DESCRIPTION.
1; Cells; 5 uL; white, solid bottom 1536-well Greiner assay plate.
2; Compounds; 23 nL; Kalypsis pin tool (Wako USA) equipped with a 1536-well pin head to transfer to the assay plates.
3; Incubation; 48 hours; 37C incubation.
4; Reagent;5uL; CellTiter Glo (Promega).
5; Detector; 425V; Luminescence; Viewlux PerkinElmer.
NOTES (numbers refer to Sequence numbers above)
1. The cell-based screening methods employed in this study were like those previously published. Briefly, the corresponding myeloma cell lines were screened in 1,536-well plates with 500 cells, 5-uL per well for inhibition of cell viability (assessed by measuring ATP levels with CellTiterGlo).
2. NCATS MIPE 4.0 library of approved and investigational drugs were added using the Kalypsis pin tool. Wells treated with DMSO only for 100% viability and media only for 0% viability were used as controls.
3. The assay plates were covered and incubated for 48 hours in a 37C, 5% CO2 incubator with controlled humidity.
4. After 48 hours, CellTilter-GloTM luminescent substrate mix (Promega) reagent was added to the assay plate and plates we incubated for 5 min at room temperature.
5. Signal was measured as median relative luminescence units on a ViewLux (PerkinElmer) multiplate reader.
[1] Heske CM, Davis MI, Baumgart JT, Wilson K, Gormally MV, Chen L, Zhang X, Ceribelli M, Duveau DY, Guha R, Ferrer M, Arnaldez FI, Ji J, Tran HL, Zhang Y, Mendoza A, Helman LJ, Thomas CJ. Matrix Screen Identifies Synergistic Combination of PARP Inhibitors and Nicotinamide Phosphoribosyltransferase (NAMPT) Inhibitors in Ewing Sarcoma. Clin Cancer Res. 2017 Dec 1;23(23):7301-7311. doi: 10.1158/1078-0432.CCR-17-1121. Epub 2017 Sep 12. PMID: 28899971; PMCID: PMC6636827.
For orientation: In ATP-based viability assays light output follows the ATP content of the culture.
`C=C1C(=O)[C@@]23C(CC[C@@H]1[C@H]2O)[C@@]12CO[C@]3(O)[C@@H](O)[C@@H]1C(C)(C)CC[C@@H]2O` (stereo not given in full): the Potency is 4.18 µM (active).

On to `CCn1c(C(=O)N(C2CC2)C2CC2)cc2c3c(ncn3C)c(Nc3cc(C)n(C)n3)nc21`, for which the Potency result was “inactive”. The result for `O=C(OCC#CCSc1nnc(-c2cccc3ccccc23)o1)c1cc2ccccc2s1` reads “inactive”; that for `CO[C@H]1C[C@@H]2CC[C@@H](C)[C@@](O)(O2)C(=O)C(=O)N2CCCC[C@@H]2C(=O)O[C@H]([C@@H](C)C[C@@H]2CC[C@H](O)[C@H](OC)C2)CC(=O)[C@H](C)C=C(C)[C@@H](O)[C@@H](OC)C(=O)[C@H](C)C[C@H](C)C=CC=CC=C1C`, “inactive”. The result for `CO[C@H]1C=CC=C(C)C(=O)NC2=CC(=O)C(NCCN(C)C)=C(C[C@@H](C)C[C@H](OC)[C@@H](O)[C@@H](C)C=C(C)[C@@H]1OC(N)=O)C2=O` reads 0.418 µM (active); that for `O=C(NC1CCOCC1)c1ccc(-c2cc(-c3cn[nH]c3-c3ccccn3)ccn2)cc1`, 14.8 µM (active); that for `COC(=O)C1=CO[C@@H](O)[C@@H]2C(CO)=CC[C@@H]12`, “inactive”. With `NS(=O)(=O)c1ccc(NC2=CC(=O)c3ccccc3C2=O)cc1`, the Potency was 2.35 µM (active). In the case of `COc1cc2nc(-c3ccc(N4CCN(C)CC4)cc3)nc(NCCN3CCOCC3)c2cc1OC` it was 0.132 µM (active).

For the compound `NC1CCC(Nc2nc(Nc3ccc(C(=O)N4CCCCC4)cc3)c3ncn(-c4cccc(F)c4)c3n2)CC1` (stereo not given), the Potency result was “inactive”. The result for `CC[C@]1(O)C[C@@H]2CN(CCc3c([nH]c4ccccc34)[C@@](C(=O)OC)(c3cc4c(cc3OC)N(C=O)[C@@H]3C45CCN4CC=C[C@](CC)([C@H]45)[C@@H](OC(C)=O)[C@]3(O)C(=O)OC)C2)C1` (stereo not given in full) reads 20.9 µM (active); that for `COc1cc(NC(=O)c2ccc(-c3ccc(Cl)cc3)o2)cc(OC)c1`, “inactive”; that for `CC(C)OC(=O)CCCC=CC[C@@H]1[C@H](C=C[C@@H](O)COc2cccc(C(F)(F)F)c2)[C@H](O)C[C@@H]1O`, 14.8 µM (active).

Take `O=C1c2ccccc2-[n+]2ccc3c([nH]c4ccccc43)c21`: the Potency is 2.35 µM (active). In the case of `O=C1C(Cl)=C(NCCN2CCOCC2)C(=O)c2ncccc21` it was 8.33 µM (active); in that of `CC[C@H]1OC(=O)[C@H](C)[C@@H](O[C@H]2C[C@@](C)(OC)[C@@H](O)[C@H](C)O2)[C@H](C)[C@@H](O[C@@H]2O[C@H](C)C[C@H](N(C)C)[C@@H]2O)[C@](C)(O)C[C@@H](C)CN(C)[C@H](C)[C@@H](O)[C@]1(C)O`, “inactive”.

Take `O=c1ccn([C@@H]2O[C@H](CO)[C@H](O)[C@H]2O)c(=O)[nH]1`: the Potency is 14.8 µM (active). For the compound `O=C(NCc1ccccc1)c1csc(Nc2ccncn2)n1`, the Potency is 18.7 µM (active). For the compound `CC(=Cc1ccccc1)C=C1SC(=S)N(CC(=O)O)C1=O`, the Potency entry was “inactive”. The result for `CCC(CC)[C@H](NC(C)=O)[C@@H]1[C@H](O)[C@@H](C(=O)O)C[C@@H]1N=C(N)N` reads “inactive”. In the case of `C[C@]12CCC3c4ccc(O)cc4CCC3C1CCC2=O` (stereo not given in full) it was 18.7 µM (active); in that of `O=c1cc(CN2CCOCC2)occ1OCCCCCSc1ccnc2cc(C(F)(F)F)ccc12`, 18.7 µM (active). On to `N#C[C@H]1C[C@H]2C[C@@H]2N1C(=O)[C@@H](N)C12CC3CC(CC(O)(C3)C1)C2`, for which the Potency result is “inactive”.

In the case of `COc1ccc2cccc(CCNC(C)=O)c2c1`, the Potency entry was “inactive”. The result for `O=C(CCc1ccc(O)cc1)c1c(O)cc(O)cc1O[C@@H]1O[C@H](CO)[C@H](O)[C@H](O)[C@H]1O` reads “inactive”; that for `N#Cc1ccc(NC(=O)Nc2ccccc2Br)c2n[nH]nc12`, “inactive”. Regarding `COc1ccc2c(Oc3ccc(NC(=O)c4c(C)n(CC(C)(C)O)n(-c5ccccc5)c4=O)nc3)ccnc2c1`, the Potency entry is “inactive”. For the compound `Cc1c(O)cccc1C(=O)N[C@@H](CSc1ccccc1)[C@H](O)CN1C[C@H]2CCCC[C@@H]2C[C@@H]1C(=O)NC(C)(C)C`, the Potency was 20.9 µM (active). In the case of `CN(C)CCC=C1c2ccccc2COc2ccc(CC(=O)O)cc21` it was “inactive”; in that of `CN1[C@@H]2CCC[C@@H]1CC(NC(=O)c1nn(C)c3ccccc13)C2` (stereo not given in full), “inactive”. In the case of `COc1cccc([C@@H](C)NCCCc2ccccc2Cl)c1` it was “inactive”; in that of `COc1ccc2c3c1OC1C[C@@H](O)C=C[C@@]31CCN(C)C2` (stereo not given in full), “inactive”.

`CC(C)(C)c1cc(C(=O)O)c(NC(=O)Nc2ccc3[nH]ncc3c2)s1`: the Potency entry was “inactive”. In the case of `NS(=O)(=O)c1cccc2c1C(=O)c1cccc(O)c1C2=O` it was 0.743 µM (active); in that of `CCc1ccc(OCc2ccccc2C(=O)Nc2ccc3nc(C)cc(N)c3c2)cc1`, 8.33 µM (active). In the case of `C[C@]12CC[C@@H]3c4ccc(O)cc4CC[C@H]3[C@H]1C[C@@H](O)[C@H]2O`, the Potency entry was “inactive”. For the compound `Nc1ncnc2c1nc(Cl)n2[C@@H]1O[C@H](CO)[C@@H](O)[C@@H]1O`, the Potency was 20.9 µM (active).

Take `COc1ccc(C2Sc3ccccc3N(CCN(C)C)C(=O)C2OC(C)=O)cc1` (stereo not given): the Potency is 0.0017 µM (active).

`CC(C)(Cc1ccc2ccccc2c1)NC[C@@H](O)COc1cccc(Cl)c1C#N`: the Potency result was “inactive”.

On to `CO[C@H]1C[C@@H]2CC[C@@H](C)[C@@](O)(O2)C(=O)C(=O)N2CCCC[C@@H]2C(=O)O[C@H]([C@H](C)C[C@@H]2CC[C@H](OP(C)(C)=O)[C@H](OC)C2)CC(=O)[C@H](C)C=C(C)[C@@H](O)[C@@H](OC)C(=O)[C@H](C)C[C@H](C)C=CC=CC=C1C`, for which the Potency entry was “inactive”.
